The values that follow come from publication PMC7862700, “An all-to-all approach to the identification of sequence-specific readers for epigenetic DNA modifications on cytosine”.

Common to all, as to experiment: DAPPL (digital affinity profiling via proximity ligation, sequencing); 10 mM Tris-HCl pH 7.5, 50 mM NaCl, 1 mM DTT, 4% glycerol, room temperature, 30 min; GST-TFs on glutathione beads, 16-mer random dsDNA library, 0.1% formaldehyde crosslink after washing; high values mean tight binding
One assay has as its target T1, FEV (Homo sapiens, UniProt Q99581 1-238).
T1 sequence: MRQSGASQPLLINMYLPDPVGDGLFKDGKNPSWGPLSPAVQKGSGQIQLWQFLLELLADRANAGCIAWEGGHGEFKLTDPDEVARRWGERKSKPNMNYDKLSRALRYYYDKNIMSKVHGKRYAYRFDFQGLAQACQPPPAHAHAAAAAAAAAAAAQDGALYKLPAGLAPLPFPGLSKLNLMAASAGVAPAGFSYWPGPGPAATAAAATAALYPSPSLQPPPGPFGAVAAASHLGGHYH
The following applies: protein: recombinant; tags: N-terminal GST; dsDNA, one strand shown. In a few lines: (§1)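 After expression in yeast as GST fusions, human transcription factors were bound to glutathione beads, DNA-barcoded and mixed with a tag-only sample. The pools were incubated with 200 nmole of a 16-mer random double-stranded DNA library in Tris/NaCl/DTT/glycerol buffer (30 min, room temperature), washed and crosslinked with 0.1% formaldehyde. Proximity ligation with BsaI/T4 ligase ran for 1 h at 37 °C, before PCR amplification and sequencing on an Illumina NextSeq500. Binding signal is a hexamer's read frequency for a factor divided by its frequency for the tag-only sample.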

Another assay concerns the target ETV5 (Homo sapiens, UniProt P41161 1-510). The following applies: protein: recombinant; tags: N-terminal GST; dsDNA, one strand shown. In a few lines:
as §1

The target in a further assay is HSF1 (Homo sapiens, UniProt Q00613 1-529). The settings on record: protein: recombinant; tags: N-terminal GST; chain copies: 3; dsDNA, one strand shown. Summed up: as §1
A further assay has as its target T2, SPIC (Homo sapiens, UniProt Q8N5J4 1-248).
T2 sequence: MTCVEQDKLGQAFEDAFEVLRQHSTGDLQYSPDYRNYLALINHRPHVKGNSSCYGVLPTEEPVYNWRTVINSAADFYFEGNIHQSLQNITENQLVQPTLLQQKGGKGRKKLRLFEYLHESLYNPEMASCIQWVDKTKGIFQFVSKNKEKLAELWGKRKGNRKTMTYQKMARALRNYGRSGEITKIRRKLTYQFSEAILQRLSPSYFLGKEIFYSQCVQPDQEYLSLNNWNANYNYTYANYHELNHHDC
The following applies: protein: recombinant; tags: N-terminal GST; dsDNA, one strand shown. Summed up: as §1

A further assay deals with ELF4 (Homo sapiens, UniProt Q99607 1-663). The settings on record: protein: recombinant; tags: N-terminal GST; dsDNA, one strand shown. In a few lines: as §1
The next assay has as its target T3, ELK4 (Homo sapiens, UniProt P28324-2 1-405).
T3 sequence: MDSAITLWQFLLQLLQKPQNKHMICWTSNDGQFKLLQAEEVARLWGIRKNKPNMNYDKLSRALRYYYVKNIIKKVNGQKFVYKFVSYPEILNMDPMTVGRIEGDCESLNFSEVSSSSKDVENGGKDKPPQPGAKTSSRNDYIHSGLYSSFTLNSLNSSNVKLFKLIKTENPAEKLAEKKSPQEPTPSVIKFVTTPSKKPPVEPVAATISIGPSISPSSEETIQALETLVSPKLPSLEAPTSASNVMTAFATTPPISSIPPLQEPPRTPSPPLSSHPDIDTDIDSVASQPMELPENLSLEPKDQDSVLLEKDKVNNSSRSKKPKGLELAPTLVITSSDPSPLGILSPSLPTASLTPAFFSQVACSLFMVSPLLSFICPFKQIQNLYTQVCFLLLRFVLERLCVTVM
The following applies: protein: recombinant; tags: N-terminal GST; dsDNA, one strand shown. In a few lines:
as §1

For the next assay, the target named is T4, ETV2 (Homo sapiens, UniProt O00321 1-342).
T4 sequence: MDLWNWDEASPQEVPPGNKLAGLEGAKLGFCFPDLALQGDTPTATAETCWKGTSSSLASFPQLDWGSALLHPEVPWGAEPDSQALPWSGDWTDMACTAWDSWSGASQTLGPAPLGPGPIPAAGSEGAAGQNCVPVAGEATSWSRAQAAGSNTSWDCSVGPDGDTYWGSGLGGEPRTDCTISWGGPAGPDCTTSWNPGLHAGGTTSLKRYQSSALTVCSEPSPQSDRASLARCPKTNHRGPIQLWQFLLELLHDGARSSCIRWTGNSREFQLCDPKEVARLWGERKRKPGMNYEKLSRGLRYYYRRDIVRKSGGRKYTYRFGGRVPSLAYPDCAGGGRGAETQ
The settings on record: protein: recombinant; tags: N-terminal GST; dsDNA, one strand shown. In a few lines: as §1

The target of a further assay is T5, ELF3 (Homo sapiens, UniProt P78545 1-371).
T5 sequence: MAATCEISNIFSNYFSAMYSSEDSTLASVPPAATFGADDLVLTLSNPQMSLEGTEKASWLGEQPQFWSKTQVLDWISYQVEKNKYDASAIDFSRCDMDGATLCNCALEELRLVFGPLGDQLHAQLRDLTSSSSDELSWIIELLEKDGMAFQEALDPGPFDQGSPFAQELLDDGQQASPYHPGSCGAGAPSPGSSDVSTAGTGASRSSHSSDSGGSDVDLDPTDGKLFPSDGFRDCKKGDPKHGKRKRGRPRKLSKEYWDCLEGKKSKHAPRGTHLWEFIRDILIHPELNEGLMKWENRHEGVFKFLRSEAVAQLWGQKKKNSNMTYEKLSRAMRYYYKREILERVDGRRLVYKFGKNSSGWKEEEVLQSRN
The following applies: protein: recombinant; tags: N-terminal GST; dsDNA, one strand shown. In a few lines:
as §1

In the next assay the target is CRX (Homo sapiens, UniProt O43186 1-299). The following applies: protein: recombinant; tags: N-terminal GST; dsDNA, one strand shown. In a few lines:
as §1

Another assay addresses ETV1 (Homo sapiens, UniProt P50549 1-477). The settings on record: protein: recombinant; tags: N-terminal GST; dsDNA, one strand shown. In a few lines:
as §1

The next assay concerns the target T6, ERF (Homo sapiens, UniProt P50548 1-548).
T6 sequence: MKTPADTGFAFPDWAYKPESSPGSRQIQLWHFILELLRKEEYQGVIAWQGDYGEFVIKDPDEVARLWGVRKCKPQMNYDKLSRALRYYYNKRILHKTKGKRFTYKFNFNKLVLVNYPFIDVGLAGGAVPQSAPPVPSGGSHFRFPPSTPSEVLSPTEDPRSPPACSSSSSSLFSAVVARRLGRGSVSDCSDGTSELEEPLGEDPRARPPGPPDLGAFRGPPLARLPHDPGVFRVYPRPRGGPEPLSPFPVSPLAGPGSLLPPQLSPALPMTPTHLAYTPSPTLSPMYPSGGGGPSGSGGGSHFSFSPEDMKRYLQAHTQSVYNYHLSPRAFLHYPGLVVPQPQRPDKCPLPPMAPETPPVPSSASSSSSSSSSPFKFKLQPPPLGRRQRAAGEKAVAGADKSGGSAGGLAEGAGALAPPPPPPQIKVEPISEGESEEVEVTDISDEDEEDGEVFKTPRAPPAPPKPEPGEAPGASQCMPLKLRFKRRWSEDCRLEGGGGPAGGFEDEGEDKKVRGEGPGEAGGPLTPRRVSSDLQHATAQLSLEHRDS
The settings on record: protein: recombinant; tags: N-terminal GST; dsDNA, one strand shown. Summed up: as §1

Another assay concerns the target T7, ETV3L (Homo sapiens, UniProt Q6ZN32 1-361).
T7 sequence: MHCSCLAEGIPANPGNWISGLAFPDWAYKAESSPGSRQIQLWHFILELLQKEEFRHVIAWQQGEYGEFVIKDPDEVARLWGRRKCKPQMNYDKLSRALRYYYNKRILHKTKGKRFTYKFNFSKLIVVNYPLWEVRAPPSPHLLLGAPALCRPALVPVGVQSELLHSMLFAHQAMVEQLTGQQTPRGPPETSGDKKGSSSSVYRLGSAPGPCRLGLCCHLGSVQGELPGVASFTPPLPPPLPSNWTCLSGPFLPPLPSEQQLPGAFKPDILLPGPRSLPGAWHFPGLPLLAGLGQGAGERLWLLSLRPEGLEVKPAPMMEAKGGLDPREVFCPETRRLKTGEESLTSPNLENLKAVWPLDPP
The following applies: protein: recombinant; tags: N-terminal GST; dsDNA, one strand shown. Summed up:
as §1

In the next assay the target is T8, ETS2 (Homo sapiens, UniProt P15036 1-469).
T8 sequence: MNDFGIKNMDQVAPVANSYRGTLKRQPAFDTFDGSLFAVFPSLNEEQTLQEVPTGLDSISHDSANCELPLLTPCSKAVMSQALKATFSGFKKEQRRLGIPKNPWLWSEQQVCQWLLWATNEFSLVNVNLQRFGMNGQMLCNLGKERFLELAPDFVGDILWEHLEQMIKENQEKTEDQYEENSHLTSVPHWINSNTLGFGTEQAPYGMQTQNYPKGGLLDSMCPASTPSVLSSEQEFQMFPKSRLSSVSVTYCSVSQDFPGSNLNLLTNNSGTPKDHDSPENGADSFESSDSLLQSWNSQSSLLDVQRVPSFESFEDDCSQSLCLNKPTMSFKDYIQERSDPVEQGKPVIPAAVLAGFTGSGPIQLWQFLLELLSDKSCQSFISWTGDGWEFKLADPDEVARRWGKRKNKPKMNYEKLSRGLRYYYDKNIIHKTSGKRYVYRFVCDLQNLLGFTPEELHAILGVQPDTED
The following applies: protein: recombinant; tags: N-terminal GST; dsDNA, one strand shown. Summed up: as §1

Another assay concerns the target T9, SPDEF (Homo sapiens, UniProt O95238 1-335).
T9 sequence: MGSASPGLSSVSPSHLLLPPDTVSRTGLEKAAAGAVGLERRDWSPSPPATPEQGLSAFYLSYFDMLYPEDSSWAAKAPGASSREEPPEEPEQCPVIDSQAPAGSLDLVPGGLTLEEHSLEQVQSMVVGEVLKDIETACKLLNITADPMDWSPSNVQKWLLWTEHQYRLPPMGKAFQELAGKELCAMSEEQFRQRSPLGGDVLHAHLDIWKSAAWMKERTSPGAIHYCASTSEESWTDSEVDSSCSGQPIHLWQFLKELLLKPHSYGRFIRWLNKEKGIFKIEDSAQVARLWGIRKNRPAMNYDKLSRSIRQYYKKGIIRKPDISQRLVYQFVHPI
The following applies: protein: recombinant; tags: N-terminal GST; dsDNA, one strand shown. In a few lines:
as §1

The next assay deals with T10, ETV7 (Homo sapiens, UniProt Q9Y603 1-341).
T10 sequence: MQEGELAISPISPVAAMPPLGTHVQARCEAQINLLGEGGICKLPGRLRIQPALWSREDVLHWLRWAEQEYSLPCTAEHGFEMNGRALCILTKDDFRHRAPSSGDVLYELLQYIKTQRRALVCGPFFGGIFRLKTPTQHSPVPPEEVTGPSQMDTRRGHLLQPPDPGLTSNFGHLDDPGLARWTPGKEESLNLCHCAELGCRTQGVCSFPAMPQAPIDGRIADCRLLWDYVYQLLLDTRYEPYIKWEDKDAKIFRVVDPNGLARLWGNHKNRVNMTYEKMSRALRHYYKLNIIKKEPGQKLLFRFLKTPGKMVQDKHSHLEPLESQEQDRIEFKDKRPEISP
The settings on record: protein: recombinant; tags: N-terminal GST; dsDNA, one strand shown. Summed up:
as §1

A further assay addresses T11, ELF5 (Homo sapiens, UniProt Q9UKW6-2 1-255).
T11 sequence: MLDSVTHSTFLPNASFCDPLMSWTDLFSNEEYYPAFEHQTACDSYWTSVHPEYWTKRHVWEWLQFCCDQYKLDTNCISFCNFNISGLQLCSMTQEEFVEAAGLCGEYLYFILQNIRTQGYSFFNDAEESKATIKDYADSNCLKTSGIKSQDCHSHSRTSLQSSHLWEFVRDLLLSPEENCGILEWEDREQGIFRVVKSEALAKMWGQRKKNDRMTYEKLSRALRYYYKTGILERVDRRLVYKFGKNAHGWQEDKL
The following applies: protein: recombinant; tags: N-terminal GST; dsDNA, one strand shown. Summed up: as §1

Another assay deals with T12, ETV3 (Homo sapiens, UniProt P41162-2 1-143).
T12 sequence: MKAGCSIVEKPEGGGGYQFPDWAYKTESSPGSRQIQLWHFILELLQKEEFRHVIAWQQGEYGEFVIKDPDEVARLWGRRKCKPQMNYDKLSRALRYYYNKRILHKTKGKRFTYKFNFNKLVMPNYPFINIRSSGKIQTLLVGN
The settings on record: protein: recombinant; tags: N-terminal GST; dsDNA, one strand shown. Summed up: as §1

A further assay addresses ETV6 (Homo sapiens, UniProt P41212 1-452). The settings on record: protein: recombinant; tags: N-terminal GST; dsDNA, one strand shown. In a few lines: as §1

HSF1, sequence (Q00613 whole entry): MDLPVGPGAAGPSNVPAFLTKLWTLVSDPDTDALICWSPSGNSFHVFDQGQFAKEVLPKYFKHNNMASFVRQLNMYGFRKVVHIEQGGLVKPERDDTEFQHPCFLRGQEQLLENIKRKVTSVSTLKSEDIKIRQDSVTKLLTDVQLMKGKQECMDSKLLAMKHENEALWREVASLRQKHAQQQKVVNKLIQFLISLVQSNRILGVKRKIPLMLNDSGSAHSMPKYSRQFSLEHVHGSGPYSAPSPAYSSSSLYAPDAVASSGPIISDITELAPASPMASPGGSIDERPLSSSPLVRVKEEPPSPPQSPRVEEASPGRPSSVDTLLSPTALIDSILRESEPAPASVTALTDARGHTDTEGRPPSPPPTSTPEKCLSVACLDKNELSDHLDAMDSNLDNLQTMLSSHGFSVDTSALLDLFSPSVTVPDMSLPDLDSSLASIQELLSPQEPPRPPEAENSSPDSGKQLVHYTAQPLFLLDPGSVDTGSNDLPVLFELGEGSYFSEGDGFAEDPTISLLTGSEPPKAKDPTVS
ELF4, sequence (Q99607 whole entry): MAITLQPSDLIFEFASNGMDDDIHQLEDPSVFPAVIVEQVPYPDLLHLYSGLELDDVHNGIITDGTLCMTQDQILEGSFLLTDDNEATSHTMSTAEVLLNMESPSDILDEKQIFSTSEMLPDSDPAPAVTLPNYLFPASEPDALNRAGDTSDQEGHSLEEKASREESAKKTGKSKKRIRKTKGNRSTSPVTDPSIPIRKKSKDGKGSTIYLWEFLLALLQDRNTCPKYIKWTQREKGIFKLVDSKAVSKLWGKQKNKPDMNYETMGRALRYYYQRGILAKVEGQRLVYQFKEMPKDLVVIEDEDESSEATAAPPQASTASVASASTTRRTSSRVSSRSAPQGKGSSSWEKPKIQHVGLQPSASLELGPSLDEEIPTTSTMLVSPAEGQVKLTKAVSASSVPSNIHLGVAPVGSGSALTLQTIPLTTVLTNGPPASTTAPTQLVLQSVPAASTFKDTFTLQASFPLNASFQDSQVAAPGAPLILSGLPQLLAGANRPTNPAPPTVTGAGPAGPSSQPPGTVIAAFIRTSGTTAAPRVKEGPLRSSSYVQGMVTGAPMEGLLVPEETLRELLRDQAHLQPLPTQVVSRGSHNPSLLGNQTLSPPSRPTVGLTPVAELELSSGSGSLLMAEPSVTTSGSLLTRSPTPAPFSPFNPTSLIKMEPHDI
ETV6, sequence (P41212 whole entry): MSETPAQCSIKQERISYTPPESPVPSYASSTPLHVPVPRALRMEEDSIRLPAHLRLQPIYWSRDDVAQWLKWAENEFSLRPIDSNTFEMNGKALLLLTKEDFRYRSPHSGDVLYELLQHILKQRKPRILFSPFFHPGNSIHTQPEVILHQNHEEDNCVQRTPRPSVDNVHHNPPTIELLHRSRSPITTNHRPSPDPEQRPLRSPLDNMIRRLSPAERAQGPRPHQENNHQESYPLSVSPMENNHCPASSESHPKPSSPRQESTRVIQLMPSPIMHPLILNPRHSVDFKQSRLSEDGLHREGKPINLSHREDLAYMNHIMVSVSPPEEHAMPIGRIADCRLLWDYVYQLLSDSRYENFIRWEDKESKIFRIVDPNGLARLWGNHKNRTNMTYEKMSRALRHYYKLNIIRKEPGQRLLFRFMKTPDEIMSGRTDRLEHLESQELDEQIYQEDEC
ETV1, sequence (P50549 whole entry): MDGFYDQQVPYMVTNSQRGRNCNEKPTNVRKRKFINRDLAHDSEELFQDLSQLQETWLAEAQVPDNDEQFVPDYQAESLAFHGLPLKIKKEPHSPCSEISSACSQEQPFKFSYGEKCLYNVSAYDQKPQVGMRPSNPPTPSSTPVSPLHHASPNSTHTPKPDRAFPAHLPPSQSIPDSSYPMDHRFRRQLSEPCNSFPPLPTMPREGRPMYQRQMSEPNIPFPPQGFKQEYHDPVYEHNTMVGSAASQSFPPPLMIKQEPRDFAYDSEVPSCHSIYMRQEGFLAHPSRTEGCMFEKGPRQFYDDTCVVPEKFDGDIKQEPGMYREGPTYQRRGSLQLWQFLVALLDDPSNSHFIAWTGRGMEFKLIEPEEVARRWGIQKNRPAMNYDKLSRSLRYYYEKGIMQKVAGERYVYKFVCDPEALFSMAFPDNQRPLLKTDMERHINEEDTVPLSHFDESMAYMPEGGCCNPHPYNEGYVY
CRX, sequence (O43186 whole entry): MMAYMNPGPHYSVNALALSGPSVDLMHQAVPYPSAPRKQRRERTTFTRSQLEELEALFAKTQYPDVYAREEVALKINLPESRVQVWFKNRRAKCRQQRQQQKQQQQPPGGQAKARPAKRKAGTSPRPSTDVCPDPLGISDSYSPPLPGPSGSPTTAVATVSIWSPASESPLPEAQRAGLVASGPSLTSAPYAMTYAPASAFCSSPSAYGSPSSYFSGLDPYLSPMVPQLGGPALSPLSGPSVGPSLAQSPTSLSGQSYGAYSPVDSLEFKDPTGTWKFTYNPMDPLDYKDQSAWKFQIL
ETV5, sequence (P41161 whole entry): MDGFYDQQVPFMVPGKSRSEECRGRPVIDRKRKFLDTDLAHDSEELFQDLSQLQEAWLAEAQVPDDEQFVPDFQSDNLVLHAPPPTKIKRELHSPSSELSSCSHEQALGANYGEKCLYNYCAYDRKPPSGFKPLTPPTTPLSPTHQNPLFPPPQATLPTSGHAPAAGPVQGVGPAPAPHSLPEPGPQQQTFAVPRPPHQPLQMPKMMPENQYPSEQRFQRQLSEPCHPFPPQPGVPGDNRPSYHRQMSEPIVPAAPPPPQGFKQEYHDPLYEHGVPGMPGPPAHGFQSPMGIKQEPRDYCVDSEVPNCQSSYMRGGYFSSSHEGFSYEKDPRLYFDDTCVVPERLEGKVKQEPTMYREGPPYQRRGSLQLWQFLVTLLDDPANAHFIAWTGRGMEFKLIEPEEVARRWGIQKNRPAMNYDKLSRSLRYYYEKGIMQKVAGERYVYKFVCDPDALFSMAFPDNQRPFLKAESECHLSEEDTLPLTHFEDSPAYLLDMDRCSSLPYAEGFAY

For the sequence CCCGCA, the binding signal with FEV was 1.26 fold enrichment (6-mer frequency, TF over GST control); with ETV5, 1.27 fold enrichment (6-mer frequency, TF over GST control); with HSF1, 1.22 fold enrichment (6-mer frequency, TF over GST control); with SPIC, 1.27 fold enrichment (6-mer frequency, TF over GST control); with ELF4, 1.34 fold enrichment (6-mer frequency, TF over GST control); with ELK4, 1.35 fold enrichment (6-mer frequency, TF over GST control). The binding signal was 1.28 fold enrichment (6-mer frequency, TF over GST control) with ETV2; 1.36 fold enrichment (6-mer frequency, TF over GST control) with ELF3; 1.1 fold enrichment (6-mer frequency, TF over GST control) in the assay with CRX; 1.23 fold enrichment (6-mer frequency, TF over GST control) in the assay with ETV1; 1.24 fold enrichment (6-mer frequency, TF over GST control) in the assay with ERF; 1.22 fold enrichment (6-mer frequency, TF over GST control) with ETV3L. Further, the binding signal in the assay with ETS2 is 1.18 fold enrichment (6-mer frequency, TF over GST control); with SPDEF, 1.27 fold enrichment (6-mer frequency, TF over GST control); in the assay with ETV7, 1.31 fold enrichment (6-mer frequency, TF over GST control); with ELF5 it was 1.27 fold enrichment (6-mer frequency, TF over GST control); with ETV3, 1.2 fold enrichment (6-mer frequency, TF over GST control); with ETV6, 1.25 fold enrichment (6-mer frequency, TF over GST control).
